Only some compounds are listed: those with a hit (about 4.7% of all), similar ones and a draw of the others.
D1 PAM: human D1 dopamine receptor positive modulation | potentiation, % at 10 µM | P21728 | HEK293 TREx D1 cells, calcium flux, dopamine EC20 potentiation | AID 504651 | 0.036% of 360,000 active; in the data active means potentiation above about 30%; further: 0% is about no effect
TRHR ag: agonists of human TRH receptor | P34981 | activation, % at 2 µM | AID 493084 | TRHR cells, calcium flux fluo-8, FDSS agonist mode | 0.18% of 360,000 active; further: 0% is about no effect
Target sequence (P34981 whole entry, looked up): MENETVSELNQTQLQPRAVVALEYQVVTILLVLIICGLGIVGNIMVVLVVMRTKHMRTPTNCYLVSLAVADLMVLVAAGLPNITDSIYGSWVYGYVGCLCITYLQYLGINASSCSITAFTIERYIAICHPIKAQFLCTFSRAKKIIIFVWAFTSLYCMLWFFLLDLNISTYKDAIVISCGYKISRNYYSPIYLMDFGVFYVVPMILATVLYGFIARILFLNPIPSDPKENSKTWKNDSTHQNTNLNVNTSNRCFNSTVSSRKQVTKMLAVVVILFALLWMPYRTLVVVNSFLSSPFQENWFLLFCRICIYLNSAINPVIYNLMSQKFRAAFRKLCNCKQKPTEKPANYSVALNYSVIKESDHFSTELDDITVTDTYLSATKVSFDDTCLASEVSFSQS
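TRHR-expressing cells, plated overnight in medium with 10% serum, were loaded with fluo-8 calcium dye at room temperature. After a 10 s baseline, library compound was pin-added and calcium release was recorded kinetically (ex 480/em 530) as agonist response.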
D1 antagonist: blocks dopamine activation of the human D1 receptor; HEK293 TREx D1 cells, calcium flux, dopamine EC80; hits give low values; 3.2% of 360,000 active; AID 504652; activity change, negative = inhibition, % at 10 µM; in the data active means activity change below about -30%; further: on the % scale 0 is the no-effect control and ±100 the full control effect
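Cells carrying a force-coupled, tetracycline-inducible human D1 receptor report calcium flux. Each well gets a 10 s baseline, compound with 180 s monitoring, then an EC80 dopamine stimulus with a second 180 s kinetic read.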
TRHR PAM: allosteric enhancers of human TRH receptor; P34981; TRHR cells, fluo-8 calcium fluorescence, EC20 TRH enhancement; enhancement, % at 2 µM; 0.66% of 360,000 active; in the data active means enhancement above about 30%; further: 0% is about no effect
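TRHR-expressing cells loaded with fluo-8 calcium dye were read kinetically (ex 480/em 530) during compound addition, then stimulated with an EC20 of TRH (10 nM final). Enhancement of the Gq-mediated intracellular calcium response was scored.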
D1 ag: activates the human D1 dopamine receptor; P21728; HEK293 T-REx D1 cells, calcium flux, agonist mode; activation, % at 2 µM; 1% of 360,000 active; further: 0% is about no effect
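Inducible HEK293 T-REx D1 cells, force-coupled to calcium signalling, were plated at 4000 cells/well with tetracycline and held overnight at 30 C. After no-wash calcium dye loading, compound-evoked calcium rise over 180 s flagged agonists.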
An asterisk follows results filed as active; ! = repeats disagree. Unless noted, no stated cut-off is given here; in the data, active means activation above about 30%; inactive means the rest.

SMILES	D1 PAM	TRHR ag	D1 antagonist	TRHR PAM	D1 ag
COC(=O)C1=C(c2ccccc2)c2ccccc2S(=O)(=O)N1CC(=O)Nc1cccc(C(C)=O)c1	-1	1	-27	3	2
O=C(NCC(c1ccco1)N1CCCCC1)c1ccc(S(=O)(=O)Nc2ccccc2)cc1 (stereo unspecified)	0	1	7	11	11
CC(Sc1ccc(Cl)cc1)C(=O)Nc1ccc(S(=O)(=O)N2CCOCC2)cc1 (stereo unspecified)	-10	-2	-21	9	56*
CC1=C(C(=O)Nc2ccccc2)C(c2cccs2)n2nc(SCc3ccccc3F)nc2N1 (stereo unspecified)	1	0	1	2	3
CC(C)Oc1cccc(C(=O)C2CCCN(C(=O)CCc3cnn(C)c3)C2)c1 (stereo unspecified)	2	0	-5	0	3
COc1ccc(C2/C=C\CN(C(=O)C3CCCC3)CC(=O)N2Cc2ccc(F)cc2)cc1 (stereo unspecified)	-7	-1	-34*	1	7
Cc1ccc(CCNC(=O)c2ccc3[nH]c(C)c(C)c3c2)cc1	-4	0	-44*	-3	0
CCC(C(=O)OCC(=O)Nc1ccc(SC(F)F)cc1)c1ccccc1 (stereo unspecified)	-8	0	-36*	3	10
CCOC(=O)c1ccc2c(c1)nc(SCC(=O)c1ccco1)n2CC	-2	-1	-34*	-2	0
Cc1ccc(NC(=O)c2ccccc2NS(=O)(=O)c2ccc(Cl)s2)cc1	0	4	-44*	-4	26
Cc1ccc(NC(=O)COC(=O)C(NS(=O)(=O)c2ccc(Cl)cc2)C(C)O)cc1 (stereo unspecified)	-3	2	-27	2	7
CCOC(=O)COc1ccc(S(=O)(=O)c2ccc(OCC(=O)OCC)cc2)cc1	-4	0	-3	6	22
Cc1ccccc1OCC(=O)NNC(=O)Cc1ccc(S(=O)(=O)N2CCOCC2)s1	-5	0	-38*	-1	-1
C/C(=N\Nc1nccnc1Cl)c1ccc(Br)cc1	-4	-3	7	-3	2
Cc1cc2oc(C(=O)NCc3ccncc3)c(C)c2cc1C	-2	0	-36*	30	0
Cc1csc2c(N3CCN(S(=O)(=O)c4ccc(Cl)cc4)CC3)ncnc12	-3	0	-35*	2	4
CCCSc1ccc([C@H]2N[C@@](C)(C(=O)OC)[C@H]3C(=O)N(C)C(=O)[C@@H]23)cc1OC	3	0	6	-9	-1
N#Cc1cc(-c2ccccc2)oc1NC(=O)c1ccco1	-1	0	-3	4	0
Cc1[nH]c2ccccc2c1SCC(=O)N1CCCCC1	-4	0	-17	0	2
COc1ccc(S(=O)(=O)NCc2ccc3c(c2)OCO3)cc1OC	-8	0	-55*	-2	0
OC(CNCCc1ccc(Cl)cc1)COc1ccc2ccccc2c1 (stereo unspecified)	-1	1	7	-2	33*
CCOC(=O)c1sc(NC(=O)c2ccccc2)cc1C	-6	0	-14	4	42*
COc1ccc(C(C(=O)NCC2CCCO2)N(C(=O)Cn2nnc3ccccc32)c2ccc(NC(C)=O)cc2)c(OC)c1 (stereo unspecified)	-7	1	-67*	0	18
O=[N+]([O-])c1ccc(S(=O)(=O)Nc2ccncc2)cc1	3	0	10	9	0
CCCCc1ccc(NC(=S)Nc2ccc(Nc3ccc(OC)cc3)cc2)cc1	-12	0	-3	-6	1
c1ccc(N2OCC3Cn4c(nc5ccccc54)C32)cc1 (stereo unspecified)	-3	0	-36*	8	5
CCc1ccc(C(C)NC(=O)c2ccc3c(c2)OCO3)cc1 (stereo unspecified)	0	0	-42*	2	6
Oc1ccc2ccccc2c1C=Nc1ccc(N2CCOCC2)cc1	-6	20	2	1	52*

Bioassay records as filed in PubChem.
